Records with an inconclusive call do not appear. Where a call stands in place of a potency, no number is given. Values without a mark were called inactive. Activity calls are given as the source filed them. Calls follow the shape of the dose curve; as a rule, active = well fitted inhibition curve with a large enough effect; inconclusive = small, poorly fitted or top-dose-only effect; inactive = flat fitted curve, though single readings scatter.
Test: P-glycoprotein substrates identified in KB-8-5-11 adenocarcinoma cell line, qHTS therapeutic library screen (AID 1346987); also: nearly all actives have a fitted effect of over 65% in size
Details: KB-8-5-11 (P-gp overexpressing) viability, CellTiter-Glo, 72 h; series mostly up to 44.5 µM
Text: The ATP-binding cassette transporters P-glycoprotein (P-gp) is known to limit brain penetration of many chemotherapy drugs. […] As such, we developed a high-throughput screen (HTS) to identify substrates of P-gp from a series of chemical libraries including the National Center for Advancing Translational Sciences Pharmaceutical Collection NPC, 2,816 compounds), testing a total of 10,804 compounds, most of which have known mechanisms of action. We used the CellTiter-Glo viability assay to test library compounds against the parental KB-3-1 human cervical adenocarcinoma cell line and the colchicine-selected sub-line KB-8-5-11 that over-expresses P-gp. KB-8-5-11 cells were also tested in the presence of a P-gp inhibitor (tariquidar) to assess reversability of transporter-mediated resistance. Of the tested compounds, a total of 90 P-gp substrates were identified including 55 newly identified P-gp substrates. Substrates were confirmed using an orthogonal killing assay against HEK-293 cells transfected with P-gp. As exemplars, we confirmed that […] (cyclin-dependent kinase inhibitor); AT9283, (Janus kinase 2/3 inhibitor); ispinesib (kinesin spindle protein inhibitor); gedatolisib (PKI-587, phosphoinositide 3-kinase/mammalian target of rampamycin inhibitor); GSK-690693 (AKT inhibitor); and KW-2478 (heat shock protein 90 inhibitor) were substrates , and direct ATPase stimulation was assessed. ABCG2 was also found to confer high levels of resistance to AT9283, GSK-690693 and gedatolisib, while ispinesib, AT7519 and KW-2478 were weaker substrates.
The HeLa derivative cell line, KB-3-1, and its colchicine-selected, P-gp-overexpressing subline, KB-8-5-11 were maintained in DMEM with 10% FCS and Pen/Strep with glutamine at 37 degree C in 5% CO2. For KB-8-5-11 cells, colchicine was added to the medium at a concentration of 100 ng/mL. HEK-293 cells transfected with empty vector (pcDNA) or vector containing human ABCB1 (MDR-19) or ABCG2 (R-5) have been described previously (Robey, Lin, Qiu, Chan & Bates, 2011) and were maintained in EMEM supplemented with 10% FCS, Pen/Strep and glutamine with 2 mg/ml G418 to select for the expression of the transporter. Cultures were confirmed to be free of mycoplasma infection using the MycoAlert Mycoplasma Detection Kit (Lonza, Walkersville, MD). For the screen, assay medium was identical to culture medium except for KB-8-5-11 where colchicine was excluded from the medium.
All cell lines were plated into 1536-well plates at 500 cells/well in 5 uL media. Compounds were then pinned in dose-response using a 1536-head pin tool (Kalypsis, San Diego, CA) and plates were incubated at 37 degree C in 5% CO2 for an additional 72 h. CellTiter-Glo reagent (Promega) was dispensed into the wells, incubated for 5 min and luminescence was read on a ViewLux instrument (Perkin-Elmer). Cytotoxic compounds were defined as those that yielded a curve class of -1.1, -1.2, -2.1, -2.2, -2.3, or -2.4, a maximum response of >50% and an AC50 of < 10 uM. Cherry-picked hits from screening analysis were tested with both the KB pair of cell lines, and the pcDNA (empty vector control) and MDR-19 (P-gp overexpressing) pair were tested, in the absence and presence of tariquidar.
For `C=C1CCc2occ(C)c2[C@H]2[C@H]1[C@@]13O[C@@]1(C[C@@H](C)[C@H]3OC(C)=O)[C@H]1O[C@@]21C`, the Potency was “inactive”. In the case of `CC(C)[C@@](O)(c1ccc2cc(OC(F)F)c(OC(F)F)cc2c1)c1cn[nH]n1`, the Potency is reported as “inactive”. For `CCCCS(=O)(=O)NC(Cc1ccc(OCCCCC2CCNCC2)cc1)C(=O)O` (stereo not given), the Potency was “inactive”. In the case of `CC(=O)OC(C)C(C)(O)C(=O)O[C@@H]1CC[C@]2(C)CC(=O)C(=C(C)C)C[C@H]2[C@]1(C)OC(C)=O` (stereo not given in full), the Potency is reported as “inactive”. For `N#CN1CCC[C@@H](n2nc(-c3ccc(Oc4ccc(F)cc4F)cc3)c(C(N)=O)c2N)C1`, the Potency was “inactive”. With `C=CC(C)(O)CC/C=C(\C)C(=O)O[C@@H]1[C@@H](O)[C@H](OC(C)(C=C)CC/C=C(\C)C(=O)O)O[C@H](CO)[C@H]1OC(=O)/C(C)=C/CCC(C)(O)C=C` (stereo not given in full) the Potency was “inactive”. For `COC(=O)C1=COC(OC2OC(CO)C(O)C(O)C2O)C2C(COC(=O)/C=C/c3ccc(O)c(O)c3)C(O)C(O)C12` (stereo not given), the Potency was “inactive”. In the case of `C/C=C(\C)C(=O)OC[C@H]1O[C@@H](O[C@H]2[C@@H](O[C@H]3O[C@H](COC(=O)/C(C)=C/C)[C@@H](O)[C@H](O)[C@H]3O[C@@H]3O[C@H](COC(=O)/C(C)=C/C)[C@@H](O)[C@H](OC(=O)/C(C)=C/C)[C@H]3O)O[C@H](COC(=O)/C(C)=C/C)[C@@H](O)[C@@H]2O)[C@H](O)[C@@H](O)[C@@H]1O`, the activity change, negative = cytotoxicity is reported as 0.351% [at 9.29 µM]. With `CC1(C(=O)O)CCCC2(C)C3CCC4CC3(CCC12)CC4(O)CO` (stereo not given) the Potency was “inactive”. With `O=C(O)CCc1c(C(=O)O)[nH]c2cc(Cl)cc(Cl)c12` the Potency was “inactive”. In the case of `COC(=O)C1(C)CCCC2(C)c3ccc(C(C)C)cc3C(O)C(O)C12` (stereo not given), the Potency is reported as “inactive”. For `Cc1nnc(-c2sc(NC(=O)[C@H](C(C)C)n3c(=O)[nH]c4ccccc4c3=O)nc2C)o1`, the Potency was “inactive”. For `COC(=O)C1C(c2ccc(O)cc2)C(C(=O)O)C1c1ccc(O)cc1` (stereo not given), the Potency was “inactive”. In the case of `C=C1CC[C@H]2[C@@](C)(CCC(OC3OC(CO)C(O)C(O)C3O)[C@@]2(C)CO)C1C(=O)CC1=CCOC1=O` (stereo not given in full), the Potency is reported as “inactive”. With `CC[C@@H](Nc1c(Nc2cccc(C(=O)N(C)C)c2O)c(=O)c1=O)c1ccc(C)o1` the Potency was “inactive”. For `CC1(C)CCCC2(C)c3c4c(c(=O)oc(=O)c3=CCC12)=CCC1C(C)(C)CCCC41C` (stereo not given), the Potency was “inactive”. For `C=C1CCC2[C@@](C)(C(=O)O)CCC[C@@]2(C)[C@@H]1CCc1ccoc1` (stereo not given in full), the Potency was “inactive”. With `CCOC(=O)c1ccc(NC2CCCCC2)c(N)c1` the Potency was “inactive”. In the case of `CC1(C)[C@H]2C[C@H](C/C=C\CCCC(=O)O)[C@@H](NC(=O)c3csc4ccc(O)cc34)[C@@H]1C2`, the Potency is reported as “inactive”. For `COC(=O)C1=COC(OC2OC(CO)C(O)C(O)C2O)C2C(C)C(OC(=O)/C=C/c3ccc(O)cc3)C(O)C12` (stereo not given), the Potency was “inactive”. In the case of `Cc1ccc(C)c(S(=O)(=O)n2cnc3ccccc32)c1`, the Potency is reported as “inactive”. For `O=[N+]([O-])c1cc(Cl)ccc1S(=O)(=O)N1CCN(Cc2ccccc2)CC1`, the Potency was “inactive”. For `Cc1nc2cc(-c3cc(F)cc(C#N)c3)ccc2s1`, the Potency was “inactive”. For `Cc1cc(-n2c(=O)[nH]c(=O)n(C)c2=O)ccc1Oc1ccc(SC(F)(F)F)cc1`, the Potency was “inactive”. With `C=C1C(O)CCC2(C)CC3(OC)OC(=O)C(C)=C3CC12` (stereo not given) the Potency was “inactive”. `COc1cc2c(c(OC)c1O)C(c1ccc(O)cc1)C1C(=O)OC3C(COC(=O)C1=C2)OC(CO)(OC1OC(COC(=O)/C=C/c2ccc(OC4OC(C)C(O)C(O)C4O)cc2)C(O)C(O)C1O)C3O` (stereo not given) showed an activity change, negative = cytotoxicity of 2.8% [at 9.29 µM]. With `CC(C)=CCC(O)[C@](C)(O)C1[C@H](O)C[C@@]2(C)C3CC=C4C(C[C@H](O)[C@@H](O[C@@H]5O[C@H](CO)[C@@H](O)[C@H](O)[C@H]5O)C4(C)C)[C@]3(C)C(=O)C[C@]12C` (stereo not given in full) the Potency was “inactive”. For `CC1CCC2(NC1)OC1C(O)C3C4CCC5CC(O[C@@H]6O[C@H](CO)[C@@H](O)[C@H](O)[C@H]6O[C@@H]6O[C@@H](C)[C@H](O)[C@@H](O)[C@H]6O)CCC5(C)C4CCC3(C)C1C2C` (stereo not given in full), the Potency was “inactive”. In the case of `Cc1ccc(-c2c(-c3nn(C)c4ncnc(N5CCC(N6CCCCC6)C5)c34)cnn2C)cc1` (stereo not given), the Potency is reported as “inactive”. For `CC(=O)/C=C/C1(O)C(C)CC(O[C@@H]2O[C@H](CO)[C@@H](O)[C@H](O)[C@H]2O)CC1(C)C` (stereo not given in full), the Potency was “inactive”. In the case of `COc1cc(C(=O)OC[C@@]2(O)CO[C@@H](O[C@H]3[C@H](Oc4ccc(O)cc4)O[C@H](CO)[C@@H](O)[C@@H]3O)[C@@H]2O)cc(OC)c1O`, the Potency is reported as “inactive”. For `COc1cc(C[C@@]2(O)CO[C@@H](c3ccc(O[C@@H]4O[C@H](CO)[C@@H](O)[C@H](O)[C@H]4O)c(OC)c3)[C@H]2CO)ccc1O`, the Potency was “inactive”. With `COc1ccc(C(=O)NCc2cc(C(C)C)no2)cc1OC1CCN(C)CC1` the Potency was “inactive”. In the case of `O=C(OCC1OC(Oc2ccc(O)cc2COC(=O)C2(O)C(O)CCC(=O)C2OC(=O)C2C=CCC2)C(OC(=O)C2C=CCC2)C(O)C1O)C1C=CCC1` (stereo not given), the Potency is reported as “inactive”. For `C/C=C/C=C/C(=O)OC1CC/C=C/C(O)C(O)C(CCC)OC1=O` (stereo not given), the Potency was “inactive”. For `OC[C@H]1O[C@@H](OCCc2ccccc2)[C@H](O[C@@H]2OC[C@@H](O)[C@H](O)[C@H]2O)[C@@H](O)[C@@H]1O`, the Potency was “inactive”. For `C[C@]12CC[C@@H]3c4ccc(O)cc4CC[C@H]3[C@@H]1C[C@@H](O[C@@H]1O[C@H](C(=O)O)[C@@H](O)[C@H](O)[C@H]1O)[C@@H]2O`, the Potency was “inactive”. With `CC(=O)OC1(C)CC(O)C2(O)C=COC(OC3OC(CO)C(O)C(O)C3O)C12` (stereo not given) the Potency was “inactive”. In the case of `CC1(C)OC(=O)CC(O)C2(C)C1CC(=O)C1(C)C2C(O)CC2(C)C(c3ccoc3)OC(=O)C3OC321` (stereo not given), the Potency is reported as “inactive”. With `CC1(C)CC[C@]2(C(=O)O)CC[C@]3(C)C(=CCC4[C@@]5(C)CC[C@H](O[C@H]6O[C@H](C(=O)O)[C@@H](O)[C@H](O[C@@H]7O[C@H](CO)[C@H](O)[C@H](O)[C@H]7O)[C@H]6O)C(C)(C)C5CC[C@]43C)[C@@H]2C1` (stereo not given in full) the outcome was “inactive [at 9.29 µM]”.
